The structures appear in SMILES notation. Results filed as inconclusive are left out. Active and inactive are the calls of the source. Calls come from the whole dose curve; as a rule, active = well fitted cell-killing curve with a large enough effect in the repeat runs; inconclusive = weak or mixed curves, or effect the other way; inactive = flat fitted curve, though single readings scatter.

Experimental findings from PubChem BioAssay (Tox21) are described below.
% is set by controls: 0 for no effect and ±100 for the full control effect.

This assay in a line: qHTS assay to identify small molecule agonists of the constitutive androstane receptor (CAR) signaling pathway - cell viability counter screen (AID 1224836). Note: nearly all actives have a fitted effect of over 45% in size. The note with it: HepG2-CYP2B6-hCAR viability, CellTiter-Fluor, 23 h, PK11195 added to every well; series mostly up to 92.4 µM. The source says:
U.S. Tox21 Program National Center for Advancing Translational Sciences [NCATS] NIH Chemical Genomics Center [NCGC] U.S. Environmental Protection Agency [EPA] National Institutes of Environmental Health Sciences [NIEHS] National Toxicology Program [NTP] U.S. Food and Drug Administration [FDA] Tox21 Assay Overview: The constitutive androstane receptor (CAR) is a nuclear receptor which regulates multiple drug metabolizing enzymes (DMEs) and transporters. Activating CAR will generally increase the transcription and subsequent translation of CYP2B6 and CYP3A4. These two DMEs represent about 50% of the drug metabolizing potential in the body. […] Recently, there have also been studies performed indicating CARs role in energy metabolism and cancer therapy. Therefore, inducing CARs activity could have a potential effect on diabetes and cancer. Identifying environmental toxins and compounds which modulate CAR, through the use of the Tox21 10K compound collection, will be an important step in determining the toxicity and potential therapeutic effects these factors will have on the human body. To differentiate true CAR agonists from cytotoxic substances, the assay is multiplexed with a cell viability assay.
Tox21 Assay Protocol Summary: A double-stable (hCAR and CYP2B6-2.2kb) transfected cell line, derived from human hepatoma (HepG2) cells, was utilized for the duration of the quantitative high-throughput screens. The HepG2-CYP2B6-hCAR cells were dispensed at 2500 cells/4 uL/well in 1536-well white solid bottom plates using a Multidrop Combi. After the assay plates were incubated at 37 C/5% CO2 for 4 hrs, 23 nL of compounds at 15 concentrations (from 5-48 columns) or positive control (from 1 to 4 columns) were transferred to the assay plates using a Pintool station. One uL of PK11195 (final concentration = 0.75 uM) was added, using a Flying Reagent Dispenser, inside each well. After a 23 hr incubation period at 37 C/5% CO2, 1 uL of CellTiter-Fluor reagent was added into each well of the assay plates using a Flying Reagent Dispenser. The fluorescence intensity in the plates was then measured using a ViewLux plate reader.
Consider `CCCCOCCOC(=O)COc1cc(Cl)c(Cl)cc1Cl`, for which the call was inactive.

Consider `CC(C)[C@H]1CC[C@@H](C)CC1=O`, for which the call was inactive.

`CC[N+](C)(CC)CCOC(=O)C1c2ccccc2Oc2ccccc21`: the molecule was called inactive.

In the case of `CC1(C)[C@@H]2CC[C@@]1(C)[C@H](O)C2`, the outcome was inactive.

Regarding `Cc1ccc(C(=O)c2ccc(CC(=O)O)n2C)cc1`, the outcome was inactive.

As for `C=C(C)C(=O)OCCOCCOCCOCCOC(=O)C(=C)C`, the molecule was called inactive.

Turning to `COc1cc(C)nc(-n2nc(C)cc2OC)n1`, the molecule was classed as inactive.

As to `CCOCC(C)O` (stereo not given), the molecule was called inactive.

As to `COCCOCC(OC)OC`, the result was inactive.

Take `OCCCCCO`: the result was inactive.

In the case of `CO[C@@]1(NC(=O)CSC[C@@H](N)C(=O)O)C(=O)N2C(C(=O)O)=C(CSc3nnnn3C)CS[C@@H]21`, the molecule was called inactive.

With `Clc1cc(Cl)c(Cl)nc1Cl`, the molecule was called inactive.

As to `CCCCc1nc(Cl)c(CO)n1Cc1ccc(-c2ccccc2-c2nn[nH]n2)cc1`, the outcome was inactive.

With `CCOC(=O)C(=O)CCCCCCl`, the result was inactive.

With `[K+]`, the outcome was inactive.

`Cc1ccccc1N=C(N)N=C(N)N`: the molecule was classed as inactive.

For `COC(=O)C1=C(C)NC(C)=C(C(=O)OC(C)C)C1c1cccc2nonc12` (stereo not given), the outcome was inactive.

Turning to `CNCC(O)c1ccc(O)c(O)c1` (stereo not given), the result was inactive.

For `COC(=O)Nc1ccc(Cl)c(Cl)c1`, the outcome was inactive.

With `COc1cc(C(=O)NCc2ccc(OCCN(C)C)cc2)cc(OC)c1OC`, the result was inactive.

As to `Nc1ccccn1`, the result was inactive.

In the case of `C=CCCCCCCCCC(=O)OCC`, the call was inactive.

`O=Cc1cccc(Br)c1`: the molecule was classed as inactive.

`CC(C)c1ccc2ncccc2c1`: the outcome was inactive.

On to `CCCCCCCCCCCCCCC(=O)O`, for which the call was inactive.

With `CN(C)C(=O)Oc1cccc([N+](C)(C)C)c1`, the call was inactive.

With `CC(=O)Nc1ccc(OCC(O)CNC(C)C)cc1` (stereo not given), the outcome was inactive.

For `CCCC(C)C(=O)OCC` (stereo not given), the molecule was called inactive.

Turning to `Cc1nc(C2CCCCC2)c(-c2ccc(S(N)(=O)=O)c(F)c2)o1`, the call was inactive.

Take `N[C@H](C(=O)O)[C@@H](O)c1ccc(O)c(O)c1`: the result was inactive.

For the molecule `CN(C)C(=O)Oc1ccc[n+](C)c1`, the molecule was called inactive.

Take `Cc1ccc(C(=O)c2ccccc2)cc1`: the molecule was classed as inactive.

As for `C[N+]1(C)CCCC(OC(=O)C(O)(c2ccccc2)c2ccccc2)C1` (stereo not given), the molecule was classed as inactive.

Regarding `[O-][n+]1cccc(CO)c1`, the outcome was inactive.

With `CCOC(=O)C1=NOC(c2ccccc2)(c2ccccc2)C1`, the outcome was inactive.

Turning to `CCCCN1C=CN(C)C1`, the viability change, negative = cytotoxic was 5.36% [at 19 µM] (inactive).

For the molecule `CCN(C=O)CC`, the call was inactive.

Consider `CC(C)(C)c1ccc(-c2ccc(C(C)(C)C)cc2)cc1`, for which the outcome was inactive.

Take `[Ca+2]`: the call was inactive.

On to `O=C(O)Cc1csc(-c2ccc(Cl)cc2)n1`, for which the molecule was called inactive.
